In PubChem BioAssay (Tox21):
The source made the active and inactive calls. Unless noted, the call rests on the fitted dose curve; in most records, active means well fitted curve in the direction sought with a large enough effect in the repeat runs; inconclusive means weak or mixed curves; inactive means no such curve, though single readings can be large; an effect the other way counts as inactive or inconclusive.

Assays:
[1] = qHTS assay to identify small molecule antagonists of the estrogen receptor alpha (ER-alpha) signaling pathway - cell viability counter screen (AID 743074; calls by dose curve;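 further: HEK293 cells carrying ER-alpha-UAS-bla reporter stimulated with 17beta-estradiol; nearly all actives have a fitted effect of over 45% in size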; further: potency means the concentration at half of the fitted maximal effect); details: ERalpha-bla HEK293 viability, CellTiter-Glo luminescence, 18 h; series mostly up to 69.4 µM
[2] = qHTS assay to identify small molecule antagonists of the estrogen receptor alpha (ER-alpha) signaling pathway using the BG1 cell line - cell viability counter screen (AID 743081); details: BG1Luc4E2 viability, CellTiter-Fluor, 22 h; series mostly up to 70.3 µM;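 further: compound given together with 17beta-estradiol as the ER stimulus; nearly all actives have a fitted effect of over 45% in size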; further: potency means the concentration at half of the fitted maximal effect
Aromatase (Homo sapiens) = Aromatase (Homo sapiens) (UniProt P11511); assay: qHTS assay to identify aromatase inhibitors (AID 743083); details: MCF-7 aro ERE, testosterone-driven ERE luciferase, 24 h; series mostly up to 70.3 µM; further: nearly all actives have a fitted effect of over 55% in size; further: potency means the concentration at half of the fitted maximal effect
[3] = qHTS assay to identify aromatase inhibitors - cell viability counter screen (AID 743084); details: MCF-7 aro ERE viability, CellTiter-Fluor, 24 h; series mostly up to 70.3 µM;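 further: cells stimulated with testosterone during compound exposure; nearly all actives have a fitted effect of over 55% in size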; further: potency means the concentration at half of the fitted maximal effect
[4] = biological target: Aryl hydrocarbon receptor (Homo sapiens) (UniProt P35869); assay: qHTS assay to identify small molecule that activate the aryl hydrocarbon receptor (AhR) signaling pathway (AID 743085); details: HepG2 AhR-luc (HG2L7.5c1), luciferase, 24 h; series mostly up to 70.3 µM; further: nearly all actives have a fitted effect of over 15% in size; further: potency means the concentration at half of the fitted maximal effect;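 on activation: HG2L7.5c1 human HepG2 liver cells with stably integrated DRE-driven firefly reporter; on the % scale 0 is the no-effect control and ±100 the full control effect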
Procedure, shortened: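 Cell line HG2L7.5c1 (human hepatoma, 20× DRE-luc). Plated, 5 h 37C, compound/DMSO added, 24 h 37C. CellTiter-Fluor 30 min 37C → fluorescence; then ONE-Glo 30 min RT → luminescence.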

[5] = qHTS assay to identify small molecule that activate the aryl hydrocarbon receptor (AhR) signaling pathway - cell viability counter screen (AID 743086); details: HepG2-AhR-luc viability, CellTiter-Fluor, 24 h; series mostly up to 70.3 µM;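 further: HepG2 liver cells carrying the AhR DRE luciferase reporter; on the % scale 0 is the no-effect control and ±100 the full control effect; nearly all actives have a fitted effect of over 45% in size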
Procedure, shortened: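 HepG2-AhR-luc (HG2L7.5c1) cells, 4000/well, were preincubated 5 h at 37C, exposed to compound in qHTS format for 24 hr at 37C, then given CellTiter-Fluor for 30 min; viability was read as fluorescence in the reporter wells.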

[6] = qHTS assay to identify small molecule antagonists of the peroxisome proliferator-activated receptor gamma (PPARg) signaling pathway - cell viability counter screen (AID 743194); details: PPARg-bla HEK293H viability, CellTiter-Glo luminescence, 17 h, co-treated with 50 nM rosiglitazone; series mostly up to 62.6 µM; further: nearly all actives have a fitted effect of over 55% in size; further: potency means the concentration at half of the fitted maximal effect
Procedure, shortened: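 PPARg-UAS-bla HEK293H cells were plated, rested 5 h at 37 C, then treated with compounds plus rosiglitazone (50 nM final) for 17 h at 37 C; viability was then read by CellTiter-Glo luminescence after 30 min at room temperature.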

[7] = qHTS assay for small molecule agonists of the antioxidant response element (ARE) signaling pathway - cell viability counter screen (AID 743203; calls by dose curve; further: nearly all actives have a fitted effect of over 55% in size; further: potency means the concentration at half of the fitted maximal effect); details: ARE-bla HepG2 viability, CellTiter-Glo luminescence, 16 h; series mostly up to 73.3 µM
Procedure, shortened: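 Cytotoxicity was tested in parallel with the ARE reporter screen. ARE-bla HepG2 cells were exposed to compounds for 16 hrs, and viability was taken from CellTiter-Glo luminescence.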

[8] = qHTS assay for small molecule activators of the heat shock response signaling pathway - cell viability counter screen (AID 743209); details: HSE-bla HeLa viability, CellTiter-Glo luminescence, 5 h; series mostly up to 62.6 µM; further: nearly all actives have a fitted effect of over 50% in size; further: potency means the concentration at half of the fitted maximal effect
Procedure, shortened: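 Cytotoxicity counter screen run in parallel with the HSE beta-lactamase reporter, using the same wells. HeLa HSE-bla cells received compound for 5 h at 37 C; ATP-based CellTiter-Glo luminescence was measured after 30 min at room temperature.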

[9] = biological target: Estrogen receptor (Homo sapiens) (UniProt P03372); assay: qHTS assay to identify small molecule agonists of the estrogen receptor alpha (ER-alpha) signaling pathway (AID 743075; calls by dose curve;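 further: HEK293 GripTite cells with ER-alpha and UAS-driven beta-lactamase reporter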; further: potency means the concentration at half of the fitted maximal effect; on activation: on the % scale 0 is the no-effect control and ±100 the full control effect); details: HEK293 ER-alpha-UAS-bla, beta-lactamase FRET ratio, 18 h; activation: at 70.1 µM (top of the series)
[10] = qHTS assay to identify small molecule antagonists of the estrogen receptor alpha (ER-alpha) signaling pathway using the BG1 cell line (AID 743080; calls by dose curve;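 further: BG1 cells stimulated with 17beta-estradiol alongside compound; potency means the concentration at half of the fitted maximal effect; nearly all actives have a fitted effect of over 25% in size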); details: BG1Luc4E2 ERE-luciferase antagonist mode, luminescence; series mostly up to 70.3 µM
Procedure, shortened: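 BG1Luc4E2, endogenous ER-alpha, 4xERE-luc; 5 d charcoal-stripped FBS, phenol red free; 24 h plating; cpd + 17beta-estradiol 21.5 h, 37 C/5% CO2; CellTiter-Fluor viability 30 min, then ONE-Glo luciferase 30 min RT.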

[11] = biological target: Estrogen receptor (Homo sapiens) (UniProt P03372); assay: qHTS assay to identify small molecule agonists of the estrogen receptor alpha (ER-alpha) signaling pathway using the BG1 cell line (AID 743079); details: BG1Luc4E2 cells, ERE-luciferase agonist, 22 h; further: nearly all actives have a fitted effect of over 20% in size; further: potency means the concentration at half of the fitted maximal effect; on activation: on the % scale 0 is the no-effect control and ±100 the full control effect
[12] = qHTS assay for small molecule agonists of the antioxidant response element (ARE) signaling pathway (AID 743202; active means well fitted activation curve with a large enough effect in the signal ratio in the repeat runs, not every such curve was filed as active; inconclusive means weak or mixed curves, or effect the other way; inactive means no such curve, though single readings can be large or run the other way; the % refers to the signal ratio; further: potency means the concentration at half of the fitted maximal effect); details: HepG2 ARE-bla reporter, beta-lactamase FRET, 16 h; series mostly up to 73.3 µM
Procedure, shortened: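 Steps: seed ARE-bla HepG2 cells (2,000/well); incubate 5 h at 37 C; add compounds by pin tool; incubate 16 h at 37 C; add FRET substrate; read fluorescence after 2 h at RT.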

[13] = biological target: Peroxisome proliferator-activated receptor gamma (Homo sapiens) (UniProt P37231); assay: qHTS assay to identify small molecule antagonists of the peroxisome proliferator-activated receptor gamma (PPARg) signaling pathway (AID 743191; calls by dose curve; further: on the % scale 0 is the no-effect control and ±100 the full control effect; nearly all actives have a fitted effect of over 30% in size); details: HEK293H PPARg-UAS-bla, beta-lactamase ratio, antagonist, 17 h; series mostly up to 62.6 µM
Procedure, shortened: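 GeneBLAzer PPARg UAS-bla HEK293H cells carrying a UAS-driven beta-lactamase reporter were plated at 3000 cells/well, preincubated 5 h at 37C, then given compound for 17 h at 37C; LiveBLAzer B/G FRET substrate was read after 1 h at room temperature.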

[14] = qHTS assay for small molecule activators of the heat shock response signaling pathway (AID 743210; active means well fitted activation curve with a large enough effect in the signal ratio in the repeat runs, with a control signal flat, not every such curve was filed as active; inconclusive means weak or mixed curves; the % refers to the signal ratio;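 further: HeLa cells with beta-lactamase reporter driven by heat shock elements; on the % scale 0 is the no-effect control and ±100 the full control effect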); details: HeLa HSE-bla reporter, beta-lactamase ratio, 5 h; series mostly up to 62.6 µM
Procedure, shortened: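 Activation of heat shock element-controlled beta-lactamase expression is measured in HeLa cells by LiveBLAzer FRET fluorescence, with compound exposure lasting 5 h at 37 C and substrate loading 2.5 h at room temperature.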

Chain of Peroxisome proliferator-activated receptor gamma (Homo sapiens) (P37231 whole entry, looked up): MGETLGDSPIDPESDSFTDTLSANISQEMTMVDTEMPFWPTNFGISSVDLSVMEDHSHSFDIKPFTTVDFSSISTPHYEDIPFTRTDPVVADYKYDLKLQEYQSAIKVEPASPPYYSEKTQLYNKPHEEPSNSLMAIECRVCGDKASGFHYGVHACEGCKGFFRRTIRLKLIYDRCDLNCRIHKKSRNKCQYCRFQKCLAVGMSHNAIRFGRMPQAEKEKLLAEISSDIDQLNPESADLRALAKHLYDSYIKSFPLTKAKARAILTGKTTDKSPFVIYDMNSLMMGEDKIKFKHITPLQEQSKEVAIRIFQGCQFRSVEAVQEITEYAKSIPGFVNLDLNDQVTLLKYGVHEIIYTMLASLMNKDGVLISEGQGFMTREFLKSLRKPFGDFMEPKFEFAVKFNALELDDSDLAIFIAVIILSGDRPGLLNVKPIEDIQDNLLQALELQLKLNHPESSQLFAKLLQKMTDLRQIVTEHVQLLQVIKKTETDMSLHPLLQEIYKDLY
Chain of Estrogen receptor (Homo sapiens) (P03372 whole entry, looked up): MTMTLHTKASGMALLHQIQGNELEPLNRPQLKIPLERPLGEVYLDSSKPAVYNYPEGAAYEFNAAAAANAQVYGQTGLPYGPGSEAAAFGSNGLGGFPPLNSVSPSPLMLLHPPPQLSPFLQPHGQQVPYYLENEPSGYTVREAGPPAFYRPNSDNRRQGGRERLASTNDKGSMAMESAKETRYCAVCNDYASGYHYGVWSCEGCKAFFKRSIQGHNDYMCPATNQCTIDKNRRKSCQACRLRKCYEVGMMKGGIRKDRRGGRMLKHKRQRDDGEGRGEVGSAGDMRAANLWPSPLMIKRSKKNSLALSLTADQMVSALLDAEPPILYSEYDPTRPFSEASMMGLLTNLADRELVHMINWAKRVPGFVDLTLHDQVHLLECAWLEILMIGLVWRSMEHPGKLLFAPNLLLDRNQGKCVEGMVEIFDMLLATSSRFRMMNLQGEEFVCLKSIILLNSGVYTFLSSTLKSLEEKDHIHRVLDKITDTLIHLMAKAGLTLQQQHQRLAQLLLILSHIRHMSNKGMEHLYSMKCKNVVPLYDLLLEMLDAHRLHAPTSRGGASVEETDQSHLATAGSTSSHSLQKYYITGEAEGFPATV
Chain of Aryl hydrocarbon receptor (Homo sapiens) (P35869 whole entry, looked up): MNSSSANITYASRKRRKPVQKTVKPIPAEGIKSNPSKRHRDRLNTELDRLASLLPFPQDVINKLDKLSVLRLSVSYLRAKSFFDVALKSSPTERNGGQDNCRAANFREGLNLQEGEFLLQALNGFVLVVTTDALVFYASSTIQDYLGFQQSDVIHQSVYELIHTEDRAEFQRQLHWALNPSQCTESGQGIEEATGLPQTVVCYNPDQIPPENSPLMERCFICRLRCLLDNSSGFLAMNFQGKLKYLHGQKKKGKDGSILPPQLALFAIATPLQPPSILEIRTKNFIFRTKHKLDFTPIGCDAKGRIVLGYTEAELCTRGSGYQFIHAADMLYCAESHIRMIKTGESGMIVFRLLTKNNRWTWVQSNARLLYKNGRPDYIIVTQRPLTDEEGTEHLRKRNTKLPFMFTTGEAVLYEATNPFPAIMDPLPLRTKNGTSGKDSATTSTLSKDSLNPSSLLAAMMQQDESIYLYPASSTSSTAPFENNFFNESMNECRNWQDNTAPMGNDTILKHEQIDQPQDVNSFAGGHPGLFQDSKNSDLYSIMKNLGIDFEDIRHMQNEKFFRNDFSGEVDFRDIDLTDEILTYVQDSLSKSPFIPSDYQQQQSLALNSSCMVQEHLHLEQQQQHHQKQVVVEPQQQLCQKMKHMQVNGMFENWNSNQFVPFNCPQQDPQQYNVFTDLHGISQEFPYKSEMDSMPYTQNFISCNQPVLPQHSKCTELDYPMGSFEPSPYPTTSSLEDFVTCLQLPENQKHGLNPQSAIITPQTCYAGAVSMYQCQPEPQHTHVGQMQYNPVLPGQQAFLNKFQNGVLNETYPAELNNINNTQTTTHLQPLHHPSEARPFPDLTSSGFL
Chain of Aromatase (Homo sapiens) (P11511 whole entry, looked up): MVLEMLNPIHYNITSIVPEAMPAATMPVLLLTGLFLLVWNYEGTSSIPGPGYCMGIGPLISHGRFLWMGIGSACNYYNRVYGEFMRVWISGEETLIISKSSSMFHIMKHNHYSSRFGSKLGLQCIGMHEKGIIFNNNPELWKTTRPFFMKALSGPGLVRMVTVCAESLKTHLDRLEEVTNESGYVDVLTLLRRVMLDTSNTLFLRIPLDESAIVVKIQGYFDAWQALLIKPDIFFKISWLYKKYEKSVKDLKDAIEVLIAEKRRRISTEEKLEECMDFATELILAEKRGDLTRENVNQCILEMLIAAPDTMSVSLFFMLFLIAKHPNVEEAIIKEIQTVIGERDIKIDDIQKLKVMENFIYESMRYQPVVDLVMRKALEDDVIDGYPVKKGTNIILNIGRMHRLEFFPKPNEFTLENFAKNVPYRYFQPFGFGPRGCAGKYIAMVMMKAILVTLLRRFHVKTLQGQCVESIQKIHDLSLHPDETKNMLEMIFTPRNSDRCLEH

NC(=O)CC[C@@H]1NC(=O)[C@H](Cc2ccccc2)NC(=O)[C@H](Cc2ccc(O)cc2)NC(=O)CCSSC[C@@H](C(=O)N2CCC[C@H]2C(=O)N[C@@H](CCCN=C(N)N)C(=O)NCC(N)=O)NC(=O)[C@H](CC(N)=O)NC1=O
inactive: Potency [1] | Potency [2] | Potency (Aromatase (Homo sapiens)) | Potency [3] | Potency [4] | Potency [5] | Potency [6] | Potency [7] | Potency [8]

CCOC(=O)/C=C(C)/C=C/C=C(C)/C=C/c1c(C)cc(OC)c(C)c1C
active: Potency [10] 4.22 µM
inactive: Potency [9] | Potency [2] | Potency (Aromatase (Homo sapiens)) | Potency [3] | Potency [5] | Potency [6] | Potency [7] | Potency [8]

O=C1C=CC(=O)N1
inactive: Potency [9] | activation ([11]; at 95 µM (top of the series)) -8.49% | Potency [4]
active: Potency [1] 56.4 µM | Potency (Aromatase (Homo sapiens)) 8.86 µM | Potency [3] 9.95 µM | Potency [6] 25.2 µM | Potency [8] 20 µM

Cc1oc(-c2ccccc2)nc1CCC(=O)c1ccc(CC2SC(=O)NC2=O)cc1 (stereo not given)
inactive: Potency [6] | Potency [7] | Potency [8]
active: Potency [12] 13.3 µM

CCCCCCCCCCCCCCCCCC[N+](C)(C)C
active: Potency [1] 43.8 µM | Potency (Aromatase (Homo sapiens)) 21.8 µM | Potency [3] 27.4 µM | Potency [6] 27.6 µM | Potency [8] 34.8 µM
inactive: Potency [5]

Cc1cccc(N(C)C(=S)Oc2ccc3c(c2)C2CCC3C2)c1 (stereo not given)
inactive: Potency [13] | Potency [6] | Potency [7] | Potency [8] | Potency [14]

N#CC1(c2ccc(F)cc2)CCC(=O)CC1
inactive: Potency [13] | Potency [6] | Potency [12] | Potency [8] | Potency [14]

COC(=O)c1cc(Cl)ccc1OC
inactive: Potency [13] | Potency [6] | Potency [12] | Potency [7] | Potency [8] | Potency [14]

C=CC(=O)OCC(CO)(COCC(COC(=O)C=C)(COC(=O)C=C)COC(=O)C=C)COC(=O)C=C
active: Potency [1] 21.6 µM | Potency [9] 10.8 µM [inconclusive] | Potency [2] 13.5 µM | Potency (Aromatase (Homo sapiens)) 2.4 µM | Potency [3] 1.7 µM | Potency [6] 3.05 µM | Potency [7] 8.53 µM | Potency [8] 2.72 µM
inactive: Potency [4]

CN(C)CCCOC1(Cc2ccccc2)CCCCCC1
inactive: Potency [13] | Potency [6] | Potency [7] | Potency [8] | Potency [14]

Nc1cc(C(F)(F)F)ccc1S
inactive: Potency [13] | Potency [6] | Potency [12] | Potency [7] | Potency [8]

O=C1CCCc2c1cc1ccc3cccc4ccc2c1c34
inactive: Potency [1] | Potency [2] | Potency (Aromatase (Homo sapiens)) | Potency [3] | Potency [5] | Potency [6]
active: Potency [11] 3.9 µM | Potency [4] 69.4 µM

CCCCCCCC(=O)[O-].CCCCCCCC(=O)[O-].[Zn+2]
inactive: Potency [13] | Potency [6] | Potency [12] | Potency [7] | Potency [8] | Potency [14]
